Hits are enriched below; roughly 2.7% of the tested compounds scored in any of these assays.
Peg3 promoter: Peg3 promoter-driven luciferase inhibitors, primary screen, cell-based, HeLa, luciferase luminescence. inhibition, % at 20 µM. HeLa PEG-Prom luciferase reporter, overnight. 1.7% of 360,000 active;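 active = inhibition of at least 50% at 20 µM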
KKLEB tox: cytotoxicity in KKLEB CF airway cells, primary screen, cytotoxicity control for CF NF-kB inhibitor project, cell-based, uHTS, fluorescence assay plates; KKLEB CF airway cells viability, ATPlite luminescence, overnight; active compounds read low; cells stimulated with P. aeruginosa culture filtrate; activity change (cytotoxicity), % at 5 µM; 0.36% of 360,000 active; AID 602141, 2011;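 active = corrected activity change at or below -50% at 5 µM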
TRPM1 prom inh: inhibitors of MITF-dependent TRPM1 promoter reporter, primary screen, cell-based, SK-MEL-5, single point, luciferase; SK-MEL-5 TRPM1 promoter luciferase, 24 h; inhibition, % at 12.5 µM; 0.83% of 330,000 active; AID 488899, 2010;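 active = mean inhibition across replicates of 60% or more, whatever share of single replicates reaches that level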
CF NFkB inh: inhibitors of PAF-induced NF-kB signaling, primary screen, cell-based, GFP fluorescence, uHTS. KKLEB NF-kB-GFP reporter, GFP fluorescence overnight. inhibition, % at 5 µM. 0.86% of 360,000 active. AID 588850, 2011;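 active = at least 50% inhibition at 5 µM, scaled per plate between neutral and stimulator controls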;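 note: PAF is a Pseudomonas aeruginosa culture filtrate used as stimulus; plate controls were PAF-stimulated DMSO wells for no effect and unstimulated DMSO wells for full effect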
Shn3 3UTR inh: reduction of Shn3 3'UTR firefly luciferase signal, primary screen, Schnurri-3 inhibitor project, cell-based, Clone20 osteoblasts, set 2. 0.52% of 360,000 active. Clone20 osteoblast Shn3 3'UTR firefly luciferase, 24 h. inhibition, % at 12.5 µM;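 active = mean inhibition of at least 75% with every replicate also reaching 75%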;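 note: 0% = median of neutral control wells and 100% = pilot-screen positive control compound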
HIF-2a inh: HIF-2a reporter inhibitors, primary screen, luminescence, 786-0 RCC cells; 786-0 RCC cells HIF-2a reporter, luciferase luminescence, overnight; inhibition, % at 18.8 µM; 0.72% of 360,000 active;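 active = inhibition of the luminescence signal of 40% or more relative to plate controls, in a single-dose primary screen at 18.75 µM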
Starred values were filed as active, the others as inactive; / = no result shown; ! = not active in a repeat.

SMILES	Peg3 promoter	KKLEB tox	TRPM1 prom inh	CF NFkB inh	Shn3 3UTR inh	HIF-2a inh
COC(=O)[C@@H]1[C@@H](C#N)C2(c3ccccc3-c3ccccc32)N(c2ccc(Cl)cc2)N1C#N	109.8*	-6.7	37.8	10.2	60.5	63.6*
Cc1ccc(NS(=O)(=O)c2ccc(Cl)c(C(=O)Nc3ccccc3-c3nc4ccccc4[nH]3)c2)cc1C	39.7	-26.1	32.1	55.5*	18.1	-21.9
COc1ccccc1-n1c(-c2ccccc2)c[n+]2c1CCc1ccccc1-2	11.7	-0.9	67.4*!	-13.6	90.3*!	14.2
COc1ccc(C(=O)C=Cc2ccc(OCc3ccccc3)c(OC)c2)cc1OC	80.0*	-16.0	/	-0.1	0.5	20.7
ClCc1nc2ccccc2n1Cc1ccccc1	107.4*	0.4	52.7	10.8	16.7	20.8
COc1ccc(CNc2nc3c(c(=O)n(Cc4ccc(F)cc4)c(=O)n3C)n2C)cc1	50.3*	24.2	13.4	23.0	25.1	26.7
Oc1c(Cl)cc(Cl)cc1/C=N/NC(=S)NC1CC2C=CC1C2 (configuration not stated)	28.5	-72.1*	8.4	50.5*	/	-5.5
COc1ccc(NC2=C(Cl)C(=O)N(CCc3ccccc3)C2=O)c(OC)c1	-145.7	-12.9	-19.9	-0.9	-3.0	-197.0
CC(OC(=O)c1ccccc1C(=O)N(C)c1ccccc1)C(=O)Nc1ccccc1[N+](=O)[O-] (configuration not stated)	19.6	-4.7	-7.2	2.6	3.6	14.3
O=C(CN1C(=O)/C(=C/c2ccc(F)cc2)SC1=S)N1CCN(CCc2ccccn2)CC1	51.3*	4.4	9.6	-4.2	-9.8	6.6
Cc1csc(NC(=O)c2cc3c(s2)CCCCC3)n1	57.7*	-63.1*	47.1	9.0	70.0	27.4
O=C(COc1ccc(/C=N/NC(=O)c2cc3ccccc3o2)cc1Br)Nc1ccccc1	99.1*	-50.7*	93.2*	50.9*	36.5	-234.4
COc1ccccc1CNC(=O)[C@H](Cc1c[nH]c2ccccc12)NC(=O)[C@@H]1Cc2ccccc2CN1	-5.2	-4.5	4.2	19.4	9.2	7.8
CCCCCCCCNC(C)C(O)c1ccc(SC(C)C)cc1 (configuration not stated)	103.9*	-29.4	82.9*	5.0	96.0*	22.1
COc1ccc(NC(=O)C(NC(=O)c2ccccc2)C(C)C)cc1 (configuration not stated)	11.5	2.5	-3.6	-0.9	11.9	20.4
CN1CCN(C(=O)CCN2C(=O)/C(=C/c3cccc(Br)c3)SC2=S)CC1	76.9*	10.1	26.6	28.4	-64.6	7.6
CCOC(=O)c1c(NC(=O)COc2ccccc2OCC)sc2c1CC(C)(C)NC2(C)C	106.5*	-2.8	84.4*	-19.1	-85.9	17.5
CC1(c2ccccc2)CC(C)(C)N2C(=O)C3(C(C#N)=C(N)Oc4cc(O)ccc43)c3cccc1c32 (configuration not stated)	22.3	4.1	3.0	12.8	15.0	32.6
CCCc1nc2ccccc2c(C(=O)OCC(=O)Nc2cccc(S(=O)(=O)N3CCOCC3)c2)c1CC	53.0*	1.6	5.2	6.6	28.8	9.6
Cc1cccc(NC2=C(NCCO)C(=O)c3ccccc3C2=O)c1	-19.7	0.8	20.5	1.1	15.2	-54.1
CC1(C)CC(=O)C=C(c2ccc(F)nc2)C1	7.3	-8.8	/	-10.9	-3.3	-12.1
O=C1c2ccccc2-c2onc3ccc(NCc4ccco4)c1c23	-6.2	8.2	22.8	-114.1	7.4	-49.2
CCCCn1c(N)c(N(C)C(=O)c2ccccc2Oc2ccccc2)c(=O)[nH]c1=O	13.4	7.7	1.9	16.7	8.0	7.5
O=C(O)c1ccccc1NC(c1ccccc1)c1ccc2cccnc2c1O (configuration not stated)	40.6	-8.3	3.7	-0.2	-1.5	16.2
